Common to all, as to experiment: NCI-60 one-dose screen, 48 h (100 = growth as untreated, 0 = no growth, -100 = all killed)
Holding throughout (conditions): 10 µM

The subject of assay [1] is SN12C renal.
The subject of assay [2] is UO-31 renal.
Assay [3] relates to TK-10 renal.
The subject of assay [4] is ACHN renal.
The subject of assay [5] is CAKI-1 renal.
For assay [6], the system named is A498 renal.
For assay [7], the system named is CCRF-CEM leukemia.
Assay [8] concerns MOLT-4 leukemia.
In assay [9] the test system is EKVX NSCLC.
Assay [10] deals with SR leukemia.

Compounds without any hit were thinned out: in the full panel of roughly 83,000, 20% have a hit.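 For each line, cells grew in 96-well plates with the test compound present at a single concentration for 48 hours.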 Values without a mark were called inactive. Activity calls are given as the source filed them. The calls were made as follows: active = growth percent below 10; inactive = the rest.

For the compound `COc1ccc(Nc2cc(C)nc(NCCCNc3ccnc4cc(Cl)ccc34)n2)cc1`, the growth in [1] is 1.94% (active); in [2] it was -73.5% (active); in assay [3], -83.9% (active); in assay [4], -93% (active); in [5], -69.6% (active); in [6] it was -0.29% (active). In addition, the growth in assay [7] is -21.9% (active); in [8], -35.1% (active).

As for `Cn1c([N+](=O)[O-])cnc1/C=C1\Oc2ccc(Cl)cc2C1=O`, the growth in assay [1] is -10.9% (active); in assay [2], -31.9% (active); in [3] it was -23% (active); in assay [4], -2.7% (active); in assay [5], -22.9% (active); in [6], 12.3%. The growth in assay [7] was -11.8% (active).

For the compound `CCN1CCCC1CNC(=O)c1ncc(-c2ccc(C(F)(F)F)cc2)c(NC2CCCCCC2)n1` (stereo not given), the growth was 86.7% in assay [1]; 45% in assay [2]; 74.1% in assay [3]; 93.5% in assay [4]; 83% in assay [5]; 58.3% in assay [6]. The growth is 63.3% in assay [7] and 66.3% in [8].

For the compound `CCN(CCCCCCCCCCN1CC(=O)N(CCCCCCCCCCN(CC)Cc2ccccc2OC)CC1=O)Cc1ccccc1OC`, the growth was -0.258% (active) in assay [9]; -74.8% (active) in assay [2]; 10.1% in assay [3]; 3.48% (active) in assay [4]; -12.8% (active) in assay [5]; -25.5% (active) in assay [7]. In addition, the growth in [8] is -32.7% (active); in [10], -61.3% (active).

For `COc1cc(-c2cc(C(=O)N3CCN(C(=O)c4ccccc4NCc4ccco4)CC3)nc3cc(-c4ccccc4)nn23)cc(OC)c1OC`, the growth is 49% in assay [9]; 6.15% (active) in [2]; 35.8% in assay [3]; 53.6% in assay [4]; 12% in assay [5]; -0.0574% (active) in assay [6]. Further, the growth in [8] was 37.8%; in assay [10] it was -2.88% (active).

Take `O=C1/C(=C\c2ccc(Cl)cc2)CN(C(=O)c2ccccc2)C/C1=C\c1ccc(Cl)cc1`: the growth in [1] was 36.8%; in assay [2] it was 2.38% (active); in assay [3], 94.7%; in assay [4] it was 47.4%; in assay [5] it was 32.4%; in [6] it was 84.2%. Further, the growth is 11.2% in assay [7], 21.5% in [8] and -20.1% (active) in assay [10].

As for `COc1ccc(-c2nn(-c3cccc(NC(=O)Nc4ccc(Cl)c(C(F)(F)F)c4)c3)cc2-c2ccncc2)cc1Cl`, the growth in assay [1] was 21.1%; in [2] it was -11.2% (active); in [3], 10.3%; in assay [4], 12.6%; in [5], 9.1% (active); in [6] it was -0.894% (active). Also, the growth in assay [7] is -3.16% (active); in assay [8], -6.09% (active); in [10] it was -18.4% (active).

As to `O=C(Nc1cccc(-n2cc(-c3ccncc3)c(-c3cc(O)cc(Cl)c3)n2)c1)c1cc(C(F)(F)F)cc(C(F)(F)F)c1`, the growth in assay [1] was 50.3%; in [2], 49.1%; in [3], 73%; in assay [4] it was 37.7%; in assay [5] it was 58.5%; in [6] it was 40.3%. Moreover, the growth in [7] is 26.9%; in assay [8] it was 19.5%; in [10], 3.15% (active).

For the compound `O=C(CCCCC[P+](c1ccccc1)(c1ccccc1)c1ccccc1)NC(COC(=O)C(Cl)Cl)(COC(=O)C(Cl)Cl)COC(=O)C(Cl)Cl`, the growth in assay [1] is 96.8%; in assay [2], 94%; in assay [3], 87.4%; in assay [4] it was 113%; in [5], 107%; in assay [6] it was 89.7%. The figures for the growth in [7], in assay [8] and in assay [10] were 88.7%, 97.6% and 88.8%, respectively.

For `COc1cc(-c2cc(/C=C3\C(=O)Nc4ccc(Cl)cc43)[nH]n2)cc(OC)c1OC`, the growth in assay [1] was 7% (active); in assay [2], 9.62% (active); in [3] it was 27.5%; in [4] it was 23.9%; in assay [5], 17.5%; in assay [6], 41.1%. Besides, the results for the growth in [7], in [8] and in assay [10] were 10.7%, -4.3% (active) and 20.4%, respectively.

Consider `O=c1oc2cc(OS(=O)(=O)c3ccccc3)ccc2c2c1CCCCC2`, for which the growth in assay [1] was 61.4%; in [2], 59.4%; in assay [3] it was 67.9%; in assay [4], 82.2%; in assay [5], 73.9%; in assay [6], 48.9%. Moreover, the growth in assay [7] is 37.2%; in [8], 31.4%; in assay [10] it was 7% (active).

Regarding `COc1ccc(-c2nn(-c3cccc(NC(=O)Nc4ccccc4)c3)cc2-c2ccncc2)cc1Cl`, the growth in assay [1] was 31.4%; in assay [2] it was -39.9% (active); in [3], 28.1%; in [4], 34.8%; in [5], -7.47% (active); in [6], 32.2%. For the same compound, the figures for the growth in assay [7], in [8] and in assay [10] were 11.9%, -2.67% (active) and -6.06% (active), respectively.

Turning to `COc1ccc(-c2ccc(-c3ccc(C(=N)N)cn3)o2)cc1`, the growth in assay [1] was 74.9%; in [2], 30.7%; in assay [3], 117%; in [4] it was 80.6%; in assay [5] it was 75.1%; in assay [6], 59.4%. Moreover, the growth in assay [7] was 74.3%; in [8] it was 52.7%; in assay [10], 10.3%.

For the compound `CC(=O)O[C@]1(C)CC[C@H]2[C@H](CNCCc3ccc(Cl)cc3)C(=O)O[C@@H]2C2=C(C)C(=O)C[C@H]21`, the growth in assay [1] is 94.2%; in assay [2] it was 78.1%; in assay [3], 97.7%; in assay [4], 96.2%; in assay [5], 98.5%; in assay [6], 86.9%. In addition, the growth is 83.6% in assay [7], 71% in [8] and 81.4% in [10].

The values are drawn from PubChem BioAssay (NCI).
